Screens from PubChem BioAssay.
Most compounds without a hit are left out; they make up all but 1.7% or so of the library.
USP10 inh = human USP10 deubiquitinase inhibition. Q14694. purified USP10, Ub-rhodamine fluorescence, 60 min. inhibition, % at 20 µM. actives 1.1% (n = 47,000)
UCHL1 block = human UCHL1 deubiquitinase inhibition; inhibition, % at 20 µM; P09936; purified UCHL1, Ub-rhodamine cleavage fluorescence; AID 1645859; actives 0.2% (n = 47,000)
Target sequence (P09936 whole entry, looked up): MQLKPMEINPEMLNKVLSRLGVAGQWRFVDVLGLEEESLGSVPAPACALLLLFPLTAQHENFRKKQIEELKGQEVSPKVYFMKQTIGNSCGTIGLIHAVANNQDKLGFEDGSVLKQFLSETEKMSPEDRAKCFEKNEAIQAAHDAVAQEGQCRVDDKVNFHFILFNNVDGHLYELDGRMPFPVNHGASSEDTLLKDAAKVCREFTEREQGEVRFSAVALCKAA
OTUD3 block = blocks human OTUD3 ubiquitin-rhodamine cleavage | Q5T2D3 | purified OTUD3, Ub-rhodamine fluorescence, 2 h | inhibition, % at 25 µM | actives 0.7% (n = 47,000) | AID 1645858
Target sequence (Q5T2D3 whole entry, looked up): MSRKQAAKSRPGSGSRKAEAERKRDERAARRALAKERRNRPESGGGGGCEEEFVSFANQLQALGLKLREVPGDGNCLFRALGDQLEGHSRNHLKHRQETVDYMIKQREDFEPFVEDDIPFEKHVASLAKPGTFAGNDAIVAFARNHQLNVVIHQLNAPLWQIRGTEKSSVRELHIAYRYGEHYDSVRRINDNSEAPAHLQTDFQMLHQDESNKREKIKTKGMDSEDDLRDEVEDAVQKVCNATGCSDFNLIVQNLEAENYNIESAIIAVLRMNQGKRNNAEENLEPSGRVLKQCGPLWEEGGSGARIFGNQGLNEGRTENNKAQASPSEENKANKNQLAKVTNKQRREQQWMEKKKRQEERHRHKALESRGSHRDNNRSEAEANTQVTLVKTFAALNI
USP7 block = human USP7 deubiquitinase inhibition | Q93009 | purified USP7, Ub-rhodamine cleavage fluorescence | inhibition, % at 20 µM | actives 0.3% (n = 47,000)
* hit, by the source's call; nt = not tested or not shown. Rule as the data show it: active = inhibition above about 30%; inactive = the rest.

SMILES | USP10 inh | UCHL1 block | OTUD3 block | USP7 block
Cc1ccc(NC(=O)COC(=O)Cn2cnc3c2c(=O)n(C)c(=O)n3C)c(C)c1 | -0.7 | 1.1 | 4.8 | 2.7
CCCCCCCCCCCCCCCc1cc(O)cc(O)c1C(=O)O | 62.6* | 7.3 | 36.3* | 11.9
O=C1CC(c2ccccc2)SC(N2CCc3ccccc32)=N1 (centres undefined) | -0.1 | 0.0 | -1.7 | -6.4
O=c1c2cc([N+](=O)[O-])ccc2nc(CN2CCN(c3ccccn3)CC2)n1-c1ccccc1F | 3.6 | 4.3 | 30.3* | -16.6
Cc1ccc(NC(=O)C2CCN(c3nc4nc[nH]c(=O)c4s3)CC2)c(C)c1 | -1.4 | -2.4 | -10.6 | 0.2
COC(=O)c1ccc(C2c3[nH]c4ccccc4c3C[C@@H]3C(=O)N(c4ccc5c(c4)OCCO5)C(=O)N23)cc1 (some centres undefined) | 47.7* | 0.6 | 22.8 | 8.1
O=C(NC1CC1)c1nc(-c2cn(-c3ccc(F)cc3)nn2)no1 | 0.9 | -2.1 | -5.7 | -0.1
Cc1cc(NC(=O)c2cc(-c3cccnc3)n[nH]2)ccc1Br | 38.3* | 15.9 | 17.9 | 38.7*
O=C(NC1CCCC1)N1C[C@H]2C[C@H]3[C@](C1)(CN(Cc1ccc(Cl)cc1)S3(=O)=O)O2 | 2.3 | 2.6 | 8.8 | -3.4
COc1ccccc1NC(=O)c1nn(-c2cccc(F)c2)c(OC)cc1=O | 3.0 | 5.3 | 9.4 | 7.0
O=C(NC1CCCC1)c1coc(NC(=O)c2ccco2)n1 | 2.5 | 2.2 | 13.0 | 5.0
O=C(Cn1c(CNC(=O)c2ccccc2)nc2ccccc21)Nc1ccc(F)cc1 | 43.8* | 0.7 | 22.7 | 18.2
COc1cc(/C=C/C23NC(=O)CN2c2ccccc2C3(C)C)ccc1OCc1ccc(C)cc1 (centres undefined) | -16.6 | 1.7 | -89.6 | -0.3
O=C(NC1CCOc2ccccc21)C(c1ccccc1)c1ccccc1 (centres undefined) | 3.1 | -1.8 | 0.2 | 0.5
CCCCCCCc1cc(OC(=O)c2c(CCCCCCC)cc(O)cc2O[C@@H]2O[C@H](CO)[C@@H](O)[C@H](O)[C@H]2O)cc(O)c1C(=O)O | 100.8* | 88.2* | 101.5* | 101.0*
O=c1c2cc([N+](=O)[O-])ccc2nc(CN2CCN(CCO)CC2)n1-c1ccccc1F | -3.0 | -0.2 | 7.1 | -77.7
Cn1c(COc2cccc3cccnc23)nnc1SCC(=O)c1ccc(Cl)cc1Cl | 36.1* | 5.1 | -13.9 | -53.5
O=C(NCc1cccnc1)c1cc(C2CC2)nc2ccccc12 | -0.6 | -4.2 | -0.4 | -3.0
Cn1cc2nc(SCC(=O)Nc3ccc(Cl)cc3F)n(CC3CC3)c(=O)c2n1 | 1.4 | -0.9 | -4.1 | -13.6
Cc1ccccc1Cn1c(=O)sc2ccccc2c1=O | 7.9 | 6.1 | 13.5 | -39.6
N#Cc1cn2c(nc1-c1ccc(Cl)cc1)nc1ccccc12 | 52.8* | 3.2 | 60.7* | -9.4
COc1ccccc1OCc1nnc(SCC(=O)c2ccc(F)cc2)n1C | -1.3 | 0.0 | 0.0 | -4.2
Cc1cc(NC(=O)c2cc(-c3ccccn3)n[nH]2)ccc1Br | 18.0 | -0.4 | -6.6 | 8.1
O=C(Cn1nc(-c2ccccc2)cc(NC(=O)c2ccccc2)c1=O)Nc1ccc(F)cc1 | 37.9* | 1.8 | 23.9 | nt
CC(NC(=O)c1ccccc1)c1nc2ccccc2n1CC(=O)Nc1ccc(C#N)cc1 (centres undefined) | 41.4* | 2.9 | -0.1 | 18.3
SMILES | USP10 inh | UCHL1 block | OTUD3 block | USP7 block
O=C(CN1CCOCC1)Nc1ccc(NC(=O)c2ccc(Cl)cc2)cc1 | 0.8 | 68.7* | 0.1 | -3.5
O=C(O)c1c(CNC2CCCCC2)c2ccccc2n1Cc1cccc(F)c1 | -4.1 | -149.6 | -13.6 | -144.2
CCOc1ccccc1NC(=O)C1CCN(C(=O)c2cc(-c3ccncc3)n[nH]2)CC1 | 2.4 | 0.8 | 12.1 | 3.4
COC1C(O)=C2C(=O)O/C(C)=C/C=C/C=C/C=C/CC(c3ccccc3)NC(=O)/C=C/C=C/C=C\C=C\C2(C)C1O (centres undefined) | -0.2 | 19.3 | 33.3* | 2.1
CSCCC(NC(=O)c1ccccc1)c1nc2ccccc2n1CC(=O)Nc1ccccc1 (centres undefined) | 40.8* | 2.1 | 3.1 | 10.6
COCC(=O)N(Cc1ccccc1)[C@@H]1CC[C@@H]2C[C@@H]1[C@@H](O)CO2 | 1.1 | -0.6 | -3.9 | -0.7
CC(C)n1nccc1CN1C[C@@H](O)[C@H](NC(=O)c2cscn2)C1 | 0.0 | -1.9 | 2.8 | 0.9
CC(=O)c1ccc(NC(=O)Cn2nc(-c3ccccc3)cc(NC(=O)C(C)C)c2=O)cc1 | -3.0 | 0.6 | -11.9 | 2.7
Cc1cccc(C(=O)OCC(=O)Nc2ccc3[nH]c(=O)[nH]c3c2)c1 | 17.8 | 2.5 | 32.0* | 14.9
Cc1ncc(CO)c2c1Oc1nc(-c3cccc(Cl)c3)nc(SCC(=O)N3CCCCC3)c1C2 | 37.0* | 14.7 | 22.2 | 38.8*
COC(=O)c1ccc(NC(=O)/C=C/c2ccc(F)cc2)cc1 | 44.0* | 7.9 | 14.5 | nt
Cc1cc(NC(=O)CSc2ncc(-c3cccc([N+](=O)[O-])c3)n2-c2cccc(Cl)c2)no1 | 63.5* | -2.4 | 8.3 | 11.6
CCOC(=O)c1cc2c(ccn2-c2ccc(F)cc2)n1CC(=O)N1CCN(C(=O)c2ccco2)CC1 | 3.8 | 1.9 | 9.4 | 3.8
O=c1cc(Cc2ccccc2)nc2c(-c3ccccc3)c(COc3ccccc3)[nH]n12 | 61.9* | 10.1 | 23.0 | 52.1*
CC1=C(Cn2c3cccc(=O)c-3nc3ccccc32)CCC(C)(C)C1 | 58.1* | 61.7* | 73.8* | 34.8*
O=C(c1ccc(N2C(=O)CCS2(=O)=O)cc1Cl)N1CCN(Cc2ccccc2)CC1 | -0.3 | 0.3 | -4.1 | -6.6
Cc1ccc(S(=O)(=O)N2CCC(C(=O)Nc3nnc(C)o3)CC2)cc1 | 1.3 | 3.1 | 5.6 | 1.1
O=c1c2ccccc2oc2nc(-c3cccs3)n(-c3ccccc3)c(=O)c12 | 21.9 | 49.4* | -3.2 | 80.0*
Cc1nnc(NC(=O)C2CCN(c3ccc(S(N)(=O)=O)cc3[N+](=O)[O-])CC2)o1 | 62.0* | 36.2* | 66.8* | 43.1*
O=c1[nH]c2ccc(S(=O)(=O)Nc3ccc(O)c4ccccc34)cc2[nH]1 | 49.2* | 37.4* | 63.5* | -71.9
O=C(O)c1c(CNC2CCCCCC2)c2ccccc2n1Cc1ccc(F)cc1 | -7.8 | 44.8* | -9.4 | -177.3
Cc1[nH]n2c(=O)cc(Cc3ccccc3)nc2c1-c1ccccc1 | 5.6 | -5.3 | -4.0 | -5.4
Cc1ccc(CNC(=O)c2oc(=O)c3ccccc3c2-c2ccccc2)cc1 | 1.7 | -2.4 | 3.0 | -0.1
Cc1cccc(O)c1C(=O)OC(C)c1cccc2nc3c(C(=O)O)cc4c(c3nc12)C(C)c1cccc2c1N4c1cccc(C(=O)O)c1N2 (centres undefined) | 98.7* | 95.2* | 100.8* | 99.5*
Cc1cc(C)nc(NC(=O)c2ccn(COc3ccc(F)cc3)n2)c1 | -0.3 | 2.7 | 12.6 | 3.1
CCn1nnc2c(Nc3ccc(C(C)=O)cc3)ncnc21 | 0.4 | -1.7 | -5.3 | -1.8
Cc1ccc(Cl)cc1NC(=O)CSc1nc2cn(C)nc2c(=O)n1CC1CC1 | 2.3 | 2.0 | 37.7* | -30.0
COc1cc(C2NC(=O)c3c(sc4c3CCN(C)C4)N2)ccc1OC(=O)c1cccc2ccccc12 (centres undefined) | -1.4 | -96.3 | -19.6 | -82.2
